This is one part of the list. Inconclusive results are not listed. Calls of active or inactive are those of the source. Calls follow the shape of the dose curve; as a rule, active = well fitted inhibition curve with a large enough effect; inconclusive = small, poorly fitted or top-dose-only effect; inactive = no such curve, though single readings can be large or run the other way.
Test: High Content Assay for Compounds that inhibit the Assembly of the Perinucleolar Compartment: Confirmation of PNC Inhibition
Details: PC3M PTB-GFP, PNC prevalence imaging, 16 h; series mostly up to 46.1 µM; activity, negative = PNC inhibition: at the top concentration
Excerpt: High Content Assay for Compounds that inhibit the Assembly of the Perinucleolar Compartment NIH Chemical Genomics Center [NCGC] NIH Molecular Libraries Probe Centers Network [MLPCN] MLPCN Grant: MH082371-01A2 Assay Submitter (PI): Sui Huang, Northwestern University, Feinberg School of Medicine, Cell and Molecular Biology, Chicago, Illinois. The perinucleolar compartment (PNC) is a non-membrane-bound nuclear subdomain that is associated with but structurally distinct from the nucleolus. The PNC is a heritable trait, in which the number of PNCs per cell in daughter cells often mimics that of their mother cells. The PNC is heterogeneous in shape, is stable through interphase, disassembles during mitosis, and reassembles in early G1. The PNC is concentrated with newly synthesized RNA polymerase III (pol III) RNAs (MRP RNA, RNAse P H1 RNA, hY RNAs[hY1, 2, 5], Alu RNA, and SRP [7SL] RNA) and RNA binding proteins (nucleolin, PTB, CUG-BP, KSRP, Raver1, Raver2, and Rod). […] Extensive in vitro studies have shown that the PNC is unique to tumor cells and preferentially forms in tumor cells derived from solid tissues. Examination of cancer cell lines from various origins and malignant capacities has shown that PNC prevalence correlates with the malignancy of tumors and has the potential to be developed as a pan-cancer prognostic marker. […] Although the PNC is associated with a DNA locus and a handful of components have been identified, much remains to be investigated regarding the structure and function of the PNC and its mechanistic link to cancer. We have previously shown that PNC prevalence reduction is a valid strategy to identify compounds that can be used to study the structure and function of the PNC. It is necessary, however, to create a screening platform that is able to test a large number of compounds in an automated fashion. Here we report the development and robustness of an automated whole-cell phenotypic image-based screening assay that is capable of identifying such compounds. Compounds active in the primary screen were then re-screened in concentration-response to confirm activity.
PNC High Content Imaging Assay Procedure: 1. Cells at a density of 75-90% confluency in T175 flasks were harvested using 7 ml TrypLE Express cell dissociation reagent. After dissociation (5 minutes room temperature incubation) 10 ml of complete media was added to the TrypLE/cell suspension. The liquid was transferred to a 50 ml Conical tube and cells were pelleted at 1000 RPM for 5 min. Supernatant was removed and cells were resuspended to a final density of 150-200 cells/ul in complete media. 2. Cells were plated in 5 ul volume (750-1000 cells/well) into 1536 well Black uclear Aurora Low Base plates and allowed to recover and adhere at 37 C in a humidified 5% CO2 incubator for 4 hours. 3. After 4 hour incubation, compound libraries (23 nl of […] in columns 5-48) were transferred to the plates in duplicate using a 1536 well pintool. Camptothecin positive control (59 uM final) was added to column 2 and 1:3 dilutions of camptothecin was added to column 3. DMSO negative controls were present in columns 1 and 4. 4. After a 16 hour incubation in the 37 C incubator, cells were fixed by the addition of 4 ul of 6% EM grade paraformaldehyde (containing 0.1% triton X 100) directly to the cells. The plates were incubated at room temperature for 20 minutes. […]
In the case of `COC(=O)c1ccc(CSc2ccccc2C)o1`, the “activity, negative = PNC inhibition” value is reported as 9.2% (inactive).
In the case of `COC(=O)C1=C(C)N(c2ccc(Br)cc2)C(=O)/C1=C\c1ccco1`, the “activity, negative = PNC inhibition” value is reported as -26.2% (inactive).
For `N=c1c2c(-c3ccccc3)c(-c3ccccc3)n(Cc3ccccc3)c2ncn1CCCO`, the Potency was 4.47 µM (active).
With `CCOC(=O)c1c(-c2cccc(C)c2)csc1NC(=O)c1c(-c2ccccc2)noc1C` the Potency was 2.51 µM (active).
For `Cn1c2ccccc2c(=O)c2c(=O)n(Cc3ccco3)c(COc3ccccc3)nc21`, the Potency was 11.2 µM (active).
